Hit rate of the full screen: of about 52,000 compounds, about 4,300 (8.3%) were called active. Many of the other results were omitted from the sample, so actives are more common in it than they were. Unmarked numbers belong to inactive results. Rule as the data show it: active = survival mostly below about 52% (no sharp cut-off); inactive = mostly above about 56%.
tested on: DeltatarO mutant; test: S. aureus survival, RN4220 and DeltatarO strains – OD600, teichoic acid synthesis inhibitors, primary screen (AID 463173); settings: S. aureus RN4220 wild type/DeltatarO growth, OD600, 18 h, active compounds read low, screened at 18.75 µg/mL (by protocol)

In order of falling survival:
1. CCC(=O)Nc1sc2c(c1C(=O)Nc1ccc(Br)cc1)CCCCC2  135%
2. COc1ccc(NC(=O)c2c(NC(=O)Cc3ccccc3)sc3c2CCCC3)cc1  124%
3. Cc1ccc(C)c(NC(=O)c2cnn(-c3cccc(F)c3)c2C2CCN(C(=O)OC(C)(C)C)CC2)c1  122%
4. Cc1ccc(-n2c(C)nc3c(cnn3-c3ccccc3C)c2=O)cc1F  120%
5. COc1ccc(-n2c(C)nc3c(cnn3-c3ccc(C)c(C)c3)c2=O)cc1Cl  118%
6. O=C(NCc1ccc2c(c1)CCN2C(=O)c1ccc(F)cc1)c1ccco1  115%
7. COc1cccc(-n2c(-c3ccco3)nc3c(cnn3-c3ccc(Cl)cc3)c2=O)c1  113%
8. CCCN(CCC)C(=O)Cn1c(=O)n(-c2ccc(CC)cc2)c(=O)c2c3c(sc21)CCC3  110%
9. O=C(Nc1ccccn1)c1cccs1  109%
10. Cc1nc2cc(C(F)(F)F)ccc2n1C1CCN(CC(=O)N2CCCC2)CC1  109%
11. NC(=O)CN1c2cccc3cccc(c23)S1(=O)=O  104%
12. Cc1cnn(Cc2ccccc2)c1N  98%
13. NC(=O)c1ccccc1NS(=O)(=O)c1ccccc1  97%
14. Cc1cc(-c2ccccc2)n2ncc(C#N)c2n1  96%
15. CSc1nc2c(sc3ccccc32)c(=O)n1Cc1ccc(C)cc1  96%
16. Cc1ccc(CNC(=O)c2ccc(CSCc3cccc(C)c3)o2)cc1  93%
17. c1ccc(CCn2nnnc2CN2CCCc3ccccc32)cc1  93%
18. CCOc1ccc(CCNC(=O)C2Cc3ccccc3N2C(=O)CC)cc1OCC (stereo unspecified)  93%
19. Cc1ccc(-n2ncc3c(=O)n(Cc4cccc(C(F)(F)F)c4)cnc32)cc1C  93%
20. Cn1c(=O)n(C)c2cc(CNCc3ccc(F)cc3)ccc21  92%
21. CCOC(=O)c1cc(-c2ccccc2)n(CC(=O)NC(C)c2ccccc2)c1C (stereo unspecified)  91%
22. CCOC(=O)C1CCCN(C(=O)c2nn(-c3ccc(C)cc3)c(=O)c3c2c2ccccc2n3C)C1 (stereo unspecified)  90%
23. COC(=O)C1C(=O)NC(S)=C(C#N)C1c1ccccc1Cl (stereo unspecified)  89%
24. Cc1c(-c2ccc(Br)cc2)c(=O)oc2ccc(OC(=O)N3CCOCC3)cc12  86%
25. COc1ccc(OCCCCn2c(C3CC(=O)N(c4cccc(Cl)c4)C3)nc3ccccc32)cc1 (stereo unspecified)  86%
26. COc1ccc(/C=C/C(=O)N2CCC(c3nc4ccccc4o3)CC2)cc1OC  86%
27. COc1ccc(NC(=O)c2csnn2)cc1Cl  86%
28. Cc1ccc(C)c(S(=O)(=O)c2cn(C)c3cc(N4CCCCC4C)c(F)cc3c2=O)c1 (stereo unspecified)  86%
29. CCOc1ccccc1CNC(=O)C1CCN(C2=NS(=O)(=O)C(c3ccc(C)c(C)c3)=C2C)CC1  84%
30. CCOc1cccc(NC(=O)C2CC(=O)N(C)C(=Nc3cccc(OC)c3)S2)c1 (stereo unspecified)  82%
31. NC(=O)c1cc(Cl)nc2ccccc12  81%
32. CC(Cc1ccccc1)N=C1NS(=O)(=O)c2ccccc21 (stereo unspecified)  81%
33. Cc1ccc(C)c(Cn2c(C3CC(=O)N(c4ccccc4C)C3)nc3ccccc32)c1 (stereo unspecified)  80%
34. Cc1ccc(CNC(=O)c2cnc(N3CCCCC3)c3ccccc23)cc1  80%
35. COc1ccc(-n2c(=O)c3ccc(C(=O)NCc4ccc(C)cc4)cc3n(CC(=O)Nc3cccc(F)c3)c2=O)cc1  79%
36. COc1ccc(-c2c(C)c3cc(OC(=O)N4CCOCC4)ccc3oc2=O)cc1  79%
37. Cc1ccc(N2C(=O)CSC23C(=O)N(CC(=O)NC2CCCCC2)c2ccccc23)cc1 (stereo unspecified)  79%
38. COc1ccc(-c2nc(-c3cc4cc(Br)ccc4oc3=O)cs2)cc1  78%
39. CCc1ccccc1N1CC(c2nc3ccccc3n2CC(C)C)CC1=O (stereo unspecified)  78%
40. COc1ccccc1N1CCN(C(=O)c2cnc(N3CCOCC3)c3ccccc23)CC1  78%
41. COc1ccc(-c2csc(-c3c(N)c(C(=O)c4ccccc4)n4ccccc34)n2)cc1  77%
42. COc1ccc2[nH]c3c(c2c1)CCN(C(=O)c1cccc(Cl)c1)C3c1ccc(F)cc1 (stereo unspecified)  77%
43. O=C1[C@@H]2CSC(c3ccc(F)cc3)N2C(=O)N1c1ccc(Cl)cc1 (stereo partly specified)  76%
44. CCOC(=O)c1cc(-c2ccc(F)cc2)n(CC(=O)NC2CCCCCC2)c1C  76%
45. COc1ccc(-c2csc(-c3c(N)c(C(=O)c4ccc(OC)c(OC)c4)n4ccccc34)n2)cc1  75%
46. COc1ccccc1OCCCn1c(C2CC(=O)N(c3ccccc3Cl)C2)nc2ccccc21 (stereo unspecified)  75%
47. CCOc1ccc(OCC(=O)Nc2c(C(=O)Nc3ccc(C)cc3)oc3ccccc23)cc1  73%
48. Cc1nnc(N(C)C(=O)Cc2ccc3c(c2)OCO3)s1  73%
49. COc1ccc(-n2c(-c3ccco3)nc3c(cnn3-c3ccc(C)cc3)c2=O)cc1  73%
50. Cc1nc2c(cnn2-c2ccccc2)c(=O)n1-c1ccccc1  73%
51. COc1ccc(-n2c(C)nc3c(cnn3-c3ccc(F)cc3)c2=O)cc1  73%
52. Cc1cccn2c(=O)c(/C=C(\C#N)c3nc4ccccc4n3C)c(Oc3ccc(Br)cc3)nc12  69%
53. COc1ccc(N2CCN(C(=O)c3c(C)nn(-c4ccc(F)cc4)c3-n3cccc3)CC2)cc1  69%
54. Cc1cccc(NS(=O)(=O)c2ccc3c(c2)CCN3C(=O)C2CCC2)c1  69%
55. COc1ccc(C2=NC3(CCCCCC3)N(CC(=O)Nc3cccc(Cl)c3)C2=O)cc1  68%
56. CCOc1ccc(/C=C/c2nc(C#N)c(NC(C)CC)o2)cc1 (stereo unspecified)  68%
57. CCOc1ccc(CCNC(=O)CN2C(=O)c3cccnc3Oc3ccc(C)cc32)cc1OCC  67%
58. CCOC(=O)c1ccc(-n2c(C)nc3c(cnn3-c3ccc(Cl)cc3)c2=O)cc1  67%
59. CCc1ccccc1N1CC(c2nc3ccccc3n2Cc2cccc(C)c2)CC1=O (stereo unspecified)  66%
60. COc1ccc(-c2nc(SCC(=O)NC3CCCC3)c(-c3ccccc3)[nH]2)cc1OC  65%
61. Cc1ccc(N2CC(c3nc4ccccc4n3CCC3CCCCC3)CC2=O)cc1 (stereo unspecified)  64%
62. Cc1cc(C)c2oc(C(=O)NCCc3ccc(S(N)(=O)=O)cc3)cc(=O)c2c1  63%
63. Cc1ccc(CN(C(=O)COc2ccc(Br)cc2)c2ccccn2)o1  62%
64. CC1(C)Oc2ccc(C(=O)N/N=C/c3cccs3)cc2NC1=O  58%
65. Cc1nc2c3ccccc3nc(NNC(=O)CCC(=O)N3CCN(c4cccc(C(F)(F)F)c4)CC3)n2n1  57%
66. O=C(Cc1ccccc1)Nc1sc2c(c1C(=O)Nc1ccc(Br)cc1)CCC2  55%
67. CCN1C(=O)CC(C(=O)Nc2ccc(OC)cc2)SC1=Nc1ccc(C)c(C)c1 (stereo unspecified)  50%
68. O=C(Cc1ccccc1)Nc1sc2c(c1C(=O)Nc1ccccc1)CCCCC2  50%
69. COc1ccccc1Cn1c(C2CC(=O)N(c3ccccc3OC)C2)nc2ccccc21 (stereo unspecified)  49%
70. CCOc1ccc(NC(=O)c2c(NC(=O)Cc3ccccc3)sc3c2CCCCC3)cc1  48%
71. O=C(Cc1ccccc1)Nc1sc2c(c1C(=O)Nc1ccc(Cl)cc1)CCCC2  47%
72. Cn1c(SCc2ccccc2Cl)nc(=O)c2c1NC(=O)CC2c1cc(F)ccc1F (stereo unspecified)  45%
73. Cc1c(Cl)cccc1N1CC(c2nc3ccccc3n2Cc2ccccc2F)CC1=O (stereo unspecified)  41%

With `Cc1ccccc1Cc1c(C)nc2c(-c3ccccc3)c(C)[nH]n2c1=O` the survival was -3% (active).
With `COc1ccc(-c2c(C)c3cc(OC(=O)N4CCOCC4)ccc3oc2=O)cc1OC` the survival was 47% (active).
`COc1ccc(-c2csc(-c3c(N)c(C(=O)c4ccccc4)n4ccccc34)n2)cc1OC` was tested, and the survival was 43% (active).
With `CCOc1cccc(NC(=O)C2CC(=O)N(CC)C(=Nc3ccc(F)cc3)S2)c1` (stereo unspecified) the survival was 17% (active).
For `O=C1CC(c2nc3ccccc3n2CCC2CCCCC2)CN1c1ccccc1Cl` (stereo unspecified), the survival was 21% (active).
With `Cc1cccc(N2CC(c3nc4ccccc4n3CCC3CCCCC3)CC2=O)c1` (stereo unspecified) the survival was 31% (active).
In the case of `Cc1ccccc1N1CC(c2nc3ccccc3n2Cc2ccc(Br)cc2)CC1=O` (stereo unspecified), the survival is reported as 25% (active).
In the case of `Cc1ccccc1N1CC(c2nc3ccccc3n2CCC2CCCCC2)CC1=O` (stereo unspecified), the survival is reported as 16% (active).
In the case of `CCc1ccccc1N1CC(c2nc3ccccc3n2CCC2CCCCC2)CC1=O` (stereo unspecified), the survival is reported as 10% (active).
In the case of `NC(=O)c1ccc(-c2ccccc2)cc1C(N)=O`, the survival is reported as 66% (active).
In the case of `CCOc1ccc(NC(=O)c2c(NC(=O)Cc3ccccc3)sc3c2CCCC3)cc1`, the survival is reported as 45% (active).
With `Cc1ccc(NC(=O)c2c(NC(=O)Cc3ccccc3)sc3c2CCCC3)cc1` the survival was 28% (active).
For `Cc1ccc(NC(=O)c2c(NC(=O)Cc3ccccc3)sc3c2CCC3)cc1`, the survival was 24% (active).
With `O=C(Cc1ccccc1)Nc1sc2c(c1C(=O)Nc1ccc(Br)cc1)CCCC2` the survival was 57% (active).
With `CCc1cccc(-n2c(C)nc3c(cnn3-c3ccc(C)c(C)c3)c2=O)c1` the survival was -1% (active).
In the case of `COc1cccc(-n2c(C)nc3c(cnn3-c3ccc(C)c(C)c3)c2=O)c1`, the survival is reported as 50% (active).
`CCc1cccc(-n2c(C)nc3c(cnn3-c3ccc(Cl)cc3)c2=O)c1` was tested, and the survival was -1% (active).
`COc1cccc(-n2c(-c3ccco3)nc3c(cnn3-c3ccc(C)cc3)c2=O)c1` was tested, and the survival was 52% (active).

— PubChem BioAssay AID463173 (ICCB-Longwood Screening Facility, Harvard Medical School, 2010)
